The panel holds about 83,000 compounds, 20% with a hit somewhere; the sample as a whole holds those more often.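 Compound tested at a single concentration for 48 hours in 96-well plates; a percent growth value below 10 was scored as active.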 A number with no mark means an inactive call. Active and inactive are the calls of the source.
The compounds below were run on TK-10 renal (assay: NCI-60 one-dose screen, 48 h (100 = growth as untreated, 0 = no growth, -100 = all killed)). Settings: 10 µM unless noted.
Procedure: Growth inhibition of the TK-10 human tumor cell line is measured as a screen for anti-cancer activity. Cells are grown in 96 well plates and exposed to the test compound for 48 hours. Compounds are tested at a single concentration, which is 10^-5 M for most compounds. The reported endpoint is percent growth (GI% or GIPRCNT), where numbers from 0 - 100% represent growth inhibition, and numbers from -100% - 0 represent cell death. For example, a value of 40 represents 60% growth inhibition. A value of 0 means no net growth occurred over the course of the experiment. A value of -40 indicates 40% of cells at the beginning of the experiment died by the end of the experiment. A value of -100 means all cells are dead at the end of the experiment.
NCI-60 Human Tumor Cell Lines Screen was performed using the standard one-dose NCI protocol, which is described in more detail at https://dtp.cancer.gov/discovery_development/nci-60/default.htm.
Compounds with GIPRCNT values below 10 were considered active. Activity score was based on GIPRCNT using the following formula: […]
Score is 0 for GIPRCNT values of 100 or above, 50 for GIPRCNT values of 0, and 100 for GIPRCNT values of -100.

| Compound | growth |
| --- | --- |
| CC(=O)Nc1ccc(C(=O)COc2ccc(/C=C3\CCc4ccccc4C3=O)cc2)cc1 | 112% |
| Cc1ccc(C2=NNC(c3sc(Cl)nc3Cl)C2)cc1 (stereo not given) | 133% |
| O=C(O)C1CCN(S(=O)(=O)c2ccc(-c3ccccc3)cc2)CC1 | 133% |
| O=C(c1ccc(Cl)cc1)c1ccc(Cl)cc1 | 101% |
| O=C(CNC(=O)c1cccc2ccccc12)Nc1ccccc1Oc1ccc(O)cc1 | 43.6% [5 µM] |
| COC(=O)CC1=C(c2ccc([N+](=O)[O-])cc2)CCC1=O | 107% |
| Cc1[nH]c(=O)[nH]c(=O)c1CCSSCCc1c(C)[nH]c(=O)[nH]c1=O | 101% |
| COc1ccc2nc(NC(=O)CN3CCn4c(nnc4C(F)(F)F)C3)sc2c1 | 97.5% |
| CC1c2ccccc2-c2ccccc2N1C (stereo not given) | 94.3% |
| COc1ccc(-c2nnc3c4[nH]cnc4ncn23)c(OC)c1 | 10.8% |
| c1ccc(-c2nc(Nc3nccnn3)c3ccccc3n2)cc1 | 155% |
| CC[n+]1c(/C=C/c2ccc(N3CCCC3)cc2)cccc1/C=C/c1ccc(N2CCCC2)cc1 | -80.5% (active) |
| O=c1oc2c(cc1-c1ccc([N+](=O)[O-])cc1)C(O)Oc1ccccc1-2 (stereo not given) | 95.8% |
| Nc1nc(NC2CC2)c2ncn(C3C=CC(CO)C3)c2n1 (stereo not given) | 96.4% |
| CC[C@@H](C)/C=C(C)/C=C/C(=O)c1c(O)c(-c2ccc(O)cc2)cn(OC2CC(=O)CCC(C)OC(=O)CC2O)c1=O (stereo not given in full) | 43.1% |
| COc1cc(-c2nc3sc4c(c3c(=O)[nH]2)CCCCCC4)cc(OC)c1OC | 47.6% |
| O=C(/C=C/c1ccc(C(F)(F)F)cc1)c1ccc(Nc2nc(NCCO)nc(NCCO)n2)cc1 | 54.8% |
| CCOc1cc(/C=C/C(=O)CC(=O)/C=C/c2ccc(OC(=O)CNCCN(CC)CC)c(OCC)c2)ccc1OC(=O)CNCCN(CC)CC | 7.64% (active) |
| O=C1NC(=S)S/C1=C\c1cc(Br)ccc1O | 107% |
| O=C(Nc1ccccc1)P(=O)(O)c1ccccc1 | 107% |

| Compound | growth |
| --- | --- |
| CCCn1c(N)c(C(=O)CNc2ccc(I)cc2)c(=O)[nH]c1=O | 59% |
| Cn1cnc([N+](=O)[O-])c1Sc1nc(N)nc2nc[nH]c12 | 38.5% |
| N#Cc1c(NC(=O)c2ccco2)[n+]([O-])c2ccccc2[n+]1[O-] | 133% |
| CCCCc1ccc(C(N)=O)nc1 | 103% |
| Cc1sc2nc(N3CCCCC3)[nH]c(=O)c2c1C | 106% |
| O=C1N=C(N2CCOCC2)S/C1=C\c1cn(-c2ccccc2)nc1-c1ccccc1 | 57.1% |
| [N-]=[N+]=NCc1ncc(-c2ccc(C(F)(F)F)cc2)c(NC2CCCCCC2)n1 | 112% [50 µM] |
| Cc1ccc(-c2cc(-c3ccccc3)n(-c3ccccc3)n2)cc1 | 99.4% |
| COc1ccc(NS(=O)(=O)N2CCCCC2)cc1 | 102% |
| CO[C@H]1/C=C/O[C@@]2(C)Oc3c(C)c(O)c4c(O)c(c(/C=N/N5C(C)CN(Cc6ccc(C#N)cc6)CC5C)c(O)c4c3C2=O)NC(=O)/C(C)=C\C=C\[C@H](C)[C@H](O)[C@@H](C)[C@@H](O)[C@@H](C)[C@H](OC(C)=O)[C@@H]1C (stereo not given in full) | 19.7% |
| Cc1ccc(-c2c3c(N)c4c(nc3nc3c2c(C)nn3-c2ccccc2)CCC4)cc1 | 100% |
| Cc1ccc(-c2csc(N)n2)cc1 | 97.2% |
| COCCCNS(=O)(=O)c1ncnc2nc[nH]c12 | 140% |
| CCN(Cc1cccc(S(=O)(=O)[O-])c1)c1ccc(C(=C2C=CC(=[N+](CC)Cc3cccc(S(=O)(=O)O)c3)C=C2)c2ccccc2S(=O)(=O)O)cc1 | 93.1% |
| CN1C(=O)C(C2=NN(C=O)C(c3ccc(F)cc3)C2)C(=O)N(C)C1=O (stereo not given) | 99.1% |
| O=c1c2c(=NCCCN3CCCC3)cc3c(=O)n(CCCN4CCCC4)c(=O)c4c(NCCCN5CCCC5)cc(c(O)n1CCCN1CCCC1)c2c4-3 | 13.1% |
| Cc1nn2c(/C=C3/C(=O)Nc4cc(Cl)ccc43)c(-c3ccccc3)nc2s1 | -55.3% (active) |
| COc1cc(/C=C\C(C)=N\Nc2ccccc2)ccc1O | 94.5% |
| c1ccc(CN=C(NCc2ccccc2)NCc2ccccc2)cc1 | 58.6% |
| O=C1C=CC(=O)N1c1ccccc1N1C(=O)C=CC1=O | 97.3% |

From PubChem BioAssay (NCI)
